Measurements reported in PubChem BioAssay AID2642 (Johns Hopkins Ion Channel Center, 2010).
Among all 310,000 compounds or so, about 3,900 (1.3%) were called active.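 Rule for the calls: active = compounds whose thallium flux B-score, printed positive for inhibition, exceeds three library SD while starting fluorescence stays within three; inactive = the rest.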 What follows is part of a selection rich in actives, with near analogues and random picks from the rest.

molecular target: Potassium voltage-gated channel subfamily KQT member 1 (Homo sapiens) (UniProt P51787); assay: KCNQ1 potassium current blockers – cell-based, thallium flux, high-throughput, primary screen (AID 2642); settings: CHO-K1 KCNQ1, FluxOR thallium flux fluorescence, at 10 µM; active compounds read high;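 note: channel opened by potassium depolarization with thallium stimulus after 20 min compound exposure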
Sequence (P51787 whole entry, looked up): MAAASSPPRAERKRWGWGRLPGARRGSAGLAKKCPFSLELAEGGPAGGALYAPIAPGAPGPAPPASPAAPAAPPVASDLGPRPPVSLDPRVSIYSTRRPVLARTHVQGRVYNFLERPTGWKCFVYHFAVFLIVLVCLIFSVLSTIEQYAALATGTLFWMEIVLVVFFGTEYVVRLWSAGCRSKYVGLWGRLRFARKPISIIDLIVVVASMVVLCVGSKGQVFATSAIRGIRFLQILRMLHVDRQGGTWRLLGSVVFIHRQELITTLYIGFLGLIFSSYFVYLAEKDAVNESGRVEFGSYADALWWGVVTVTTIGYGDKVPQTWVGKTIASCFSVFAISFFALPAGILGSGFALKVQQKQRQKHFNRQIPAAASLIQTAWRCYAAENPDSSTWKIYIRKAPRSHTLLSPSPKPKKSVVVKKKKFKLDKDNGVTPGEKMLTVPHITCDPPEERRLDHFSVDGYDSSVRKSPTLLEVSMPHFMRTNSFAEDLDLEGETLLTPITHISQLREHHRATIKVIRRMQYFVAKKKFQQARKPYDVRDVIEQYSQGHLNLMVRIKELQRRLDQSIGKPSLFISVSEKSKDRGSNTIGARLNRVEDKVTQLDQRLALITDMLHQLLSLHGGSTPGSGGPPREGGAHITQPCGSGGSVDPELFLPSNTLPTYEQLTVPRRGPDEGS

Compound | B-score
O=[N+]([O-])/C=C/c1ccc2c(ccn2Cc2ccccc2)c1 | inactive
O=C(c1ccncc1)N1CCN(S(=O)(=O)c2cccc([N+](=O)[O-])c2)CC1 | inactive
Cc1cc(=O)oc2c3c(cc(OCC(=O)NCCC(=O)N[C@@H](C)C(=O)O)c12)OC(C)(C)CC3 | inactive
CC(=O)c1cc2c(cc1NC(=O)Cn1nc(-c3ccc(F)cc3)ccc1=O)OCO2 | inactive
COCn1c(C(O)c2ccccc2)cc2ccccc21 (stereo not drawn) | inactive
Cc1ccccc1NC(=O)CSc1ccc2nnc(-c3ccccn3)n2n1 | inactive
Nc1cc(OC(=O)c2ccccc2Br)nn1S(=O)(=O)c1ccccc1 | inactive
O=C(NC1CCC(O)CC1)c1ccccc1OCc1ccc(F)cc1 (stereo not drawn) | inactive
Cc1cccc(C(=O)Nc2nnc(S(=O)(=O)N3CCCCCC3)s2)c1 | inactive
CCOC(=O)c1nc(C)n(-c2ccc(Cl)cc2Cl)n1 | inactive
CCCCn1ccnc1C(=O)c1cccc(S(=O)(=O)N2c3ccccc3CC2C)c1 (stereo not drawn) | 6 (active)
NS(=O)(=O)c1cc2c(cc1Cl)NC(C(Cl)Cl)NS2(=O)=O (stereo not drawn) | inactive
CCCOc1cccc(C(=O)Nc2ccccc2C(=O)N2CCN(C)CC2)c1 | inactive
Cn1nccc1C(=O)NC1CCCc2c1cnn2-c1ccc(F)cc1F (stereo not drawn) | 9 (active)
CC[n+]1cc(C)ccc1/C=C/c1ccc(N(C)C)cc1 | 14 (active)
O=C(CN1CCCCCC1)NCCN1C(=O)S/C(=C\c2ccccc2Cl)C1=O | inactive
CCN1CCN(C(=O)CN(C)S(=O)(=O)c2ccc3ccccc3c2)CC1 | inactive
Cc1ccccc1NC(=O)Nc1ccccc1N1CCCCC1 | inactive
O=C(O)c1ccc(N/N=C/c2cn(-c3ccccc3)nc2-c2cccs2)cc1 | inactive
Cc1cccc(N2CCN(C(=O)c3cccc(N4C(=O)C5C6C=CC(C6)C5C4=O)c3)CC2)c1C (stereo not drawn) | inactive
CCOC(=O)c1cnc(-n2nc(C)cc2C)nc1NNc1cc(C)nc(-c2ccccc2)n1 | inactive
CC(NCC(=O)Nc1cc(Cl)cc(Cl)c1)c1ccccc1 (stereo not drawn) | inactive

Compound | B-score
CC1CCc2c(c3ccccc3[nH]c2=O)O1 (stereo not drawn) | inactive
COc1ccc(-c2cc(C(F)(F)F)nc(S(C)(=O)=O)n2)cc1OC | 7 (active)
COc1ccc(NC(=O)COc2ccc(C(=O)c3ccc(F)cc3)cc2)cc1S(N)(=O)=O | inactive
CN1C2CCC1/C(=C\c1ccccc1Cl)C(=O)/C2=C\c1ccccc1Cl | 10 (active)
COc1cccc(-c2cnc(OC(C)(C)C)nc2OC(C)(C)C)c1 | 8 (active)
COc1cc(C(=O)N/C(=C\c2cn(C)c3ccccc23)C(=O)N2CCOCC2)cc(OC)c1OC | inactive
C=C(C)CNC(=O)c1ccc(OC2CCN(C(=O)COC)CC2)cc1 | inactive
CCn1c(SCCC(C)C)nnc1-c1c[nH]c2ccccc12 | 6 (active)
COc1ccc(N(CC(=O)Nc2ccc(F)c(F)c2)S(=O)(=O)c2c(C)[nH]c(=O)[nH]c2=O)cc1 | inactive
CCC[C@@H]1C[C@@]1(CCC)[C@@H](NC(=O)c1ccccc1)c1ccc(C(=O)OC)cc1 | 12 (active)
CCCCOC(=O)Nc1nnc(CC(=O)NCc2ccccc2)s1 | inactive
Oc1ccccc1C1=NN(c2ccccc2)C(c2ccccc2)C1 (stereo not drawn) | 7 (active)
O=C(CN1C(=O)NC2(CCCCC2)C1=O)NCCc1c[nH]c2ccccc12 | inactive
OCCC1CN(Cc2cccc(O)c2)CCN1CCc1ccccc1 (stereo not drawn) | inactive
Cc1csc(NC(=S)Nc2cccc(Cl)c2)n1 | inactive
COc1cccc(NC(=O)[C@H](Cc2c[nH]c3ccccc23)NC(=O)[C@@H]2Cc3ccccc3CN2)c1 | inactive
N#Cc1c(NC(=O)CCCN2C(=O)c3ccccc3C2=O)oc(-c2ccccc2)c1-c1ccccc1 | 6 (active)
C=CCOC(=O)C1=C(C)OC(N)=C(C#N)C1c1ccc(F)cc1 (stereo not drawn) | inactive
O=C(CC(NCCN1CCOCC1)C(=O)O)Nc1cccc(Cl)c1 (stereo not drawn) | inactive
Cc1cc([N+](=O)[O-])ccc1NC1CCCC1 | inactive
COc1ccc(OCCNS(=O)(=O)Cc2ccccc2)cc1 | inactive
O=S(=O)(c1ccc(Cl)cc1)c1nc(-c2ccco2)oc1N1CCCCC1 | inactive

Compound | B-score
CS(=O)(=O)N1CCc2nc(-c3ccccc3)sc2C1 | inactive
Cc1cccc(C(=O)NNC(=O)CSc2nnc(C(C)C)n2C)c1 | inactive
CCN(c1ccc(NC(=O)COC(=O)CCc2nc3ccccc3n2-c2ccccc2)cc1)C(C)C | inactive
CCN(CC)CCn1cnc2c1c(=O)[nH]c(=O)n2Cc1ccccc1 | inactive
O=C(NC(=S)Nc1ccccc1C(=O)O)c1ccc(-c2ccc(Br)cc2)o1 | 7 (active)
Cc1onc(-c2ccccc2)c1C(=O)NNC(=S)NC(=O)c1ccc(F)cc1 | inactive
Fc1cc(Br)ccc1NC(=S)Nc1cccnc1 | 7 (active)
CC(NC(=O)COC(=O)c1ccc2c(c1)OCO2)c1ccccc1 (stereo not drawn) | inactive
CC(=O)Nc1ccc(NC(=O)C(C)OC(=O)C2CC(=O)N(CCc3ccccc3)C2)cc1 (stereo not drawn) | inactive
CSc1ccc(S(=O)(=O)N2CCC(C(=O)NCc3ccncc3)CC2)cc1 | inactive
Cc1ccc(S(=O)(=O)c2c(COC(=O)c3cccc(Cl)c3)c(-c3ccccc3)nn2C)cc1 | inactive
COc1ccccc1C(=O)NC(CCSC)C(=O)N1CCN(C/C=C/c2ccccc2)CC1 (stereo not drawn) | inactive
CC1(C)NC(=O)N(CC(=O)Nc2cc(C(F)(F)F)cc(C(F)(F)F)c2)C1=O | inactive
COc1ccc(N2CCN(C(=O)Cn3cnc4sc(C)c(S(=O)(=O)N5CCOCC5)c4c3=O)CC2)cc1 | inactive
Cc1oc2c(F)c(F)c(F)c(F)c2c1S(=O)(=O)Nc1cccc(C(F)(F)F)c1 | 12 (active)
Cc1cc(-c2ccc(C)c(S(=O)(=O)Nc3ccc(S(N)(=O)=O)cc3)c2)on1 | inactive
CC(=O)c1ccc(NC(=O)C2CCCN2S(=O)(=O)c2cccs2)cc1 (stereo not drawn) | inactive
Cc1ccc2c(Cl)c(C(=O)Nc3nn[nH]n3)sc2c1 | inactive
Cc1cc(C)n2nc(C(=O)OC(C)C(=O)c3cc(C)c(C)cc3C)nc2n1 (stereo not drawn) | inactive
CC1CCC2(CC1)NC(=O)N(CC(=O)c1ccc3c(c1)OCO3)C2=O (stereo not drawn) | inactive
COc1ccc(-c2csc3ncnc(Oc4ccc5c(C)cc(=O)oc5c4)c23)cc1 | inactive
Cc1cccc(NC(=O)c2ccc3c(=O)n(CC4CCCO4)c(=S)[nH]c3c2)c1 (stereo not drawn) | inactive

Compound | B-score
COc1cccc2c(C)c(C(=O)O)[nH]c12 | inactive
O=C(O)c1ccccc1-c1ccccc1C(=O)Nc1ccccc1Br | inactive
COCc1cc(C)nc2sc3c(=O)n(-c4cccc5ccccc45)nnc3c12 | inactive
Cc1ccccc1N1CCN(S(=O)(=O)c2ccc3ccccc3c2)CC1 | inactive
CCC(=C/c1sc2ccc3ccccc3c2[n+]1C)/C=C1\Sc2ccc3ccccc3c2N1C | 19 (active)
Clc1ccccc1CSc1nnc(-c2ccco2)c(-c2ccco2)n1 | 11 (active)
CC(C)(C)Cc1nnc(NC(=O)c2cc(-c3ccccc3)nc3ccccc23)s1 | 11 (active)
Cc1ccccc1CCNC(=O)C1CCC(=O)N(Cc2ccc(Cl)cc2)C1 (stereo not drawn) | inactive
S=C(Nc1cccc(Cl)c1)Nc1ccc2cn[nH]c2c1 | inactive
Cc1noc(C)c1CSCC(=O)Nc1ccc(Br)cc1Cl | inactive
NC(=O)C1CCN(C(=O)c2ccc3c(=O)n(Cc4cccc(Br)c4)c(=S)[nH]c3c2)CC1 | inactive
O=C(O)c1ccc(OCC2CCCO2)cc1 (stereo not drawn) | inactive
CCc1ccc(NC(=O)COC(=O)c2cccs2)cc1 | inactive
CCc1cc(C(=O)OC)c(NC(=O)CC2Sc3ccc(C(F)(F)F)cc3NC2=O)s1 (stereo not drawn) | inactive
Cc1ccc(NC(=O)COc2ccc(-n3ccnc3)cc2)cc1Cl | inactive
CCc1cc(C(N)=O)c(NC(=O)c2ccc(OC)cc2)s1 | inactive
CCOC(=O)N1CCN(C(=O)c2ccc3c(c2)N(Cc2ccc(C)cc2)CCS3)CC1 | inactive
CCc1ccc(NC(=O)NC(C)c2ccc3c(c2)OCO3)cc1 (stereo not drawn) | inactive
CN(CCOc1ccc(Br)cc1)CC(=O)Nc1cccc(S(=O)(=O)NC2=NCCC2)c1 | inactive
O=C(O)CC12CC3CC(C1)CC(n1ncc(NCc4ccc(F)cc4)c(Cl)c1=O)(C3)C2 | inactive
CC(c1nnc(SCC(=O)Nc2sccc2C#N)n1-c1ccc(Cl)cc1)N(C)C (stereo not drawn) | inactive
c1ccc(C2=Nc3cccc4cccc(c34)N2)cc1 | inactive

Compound | B-score
Cc1ccc(S(=O)(=O)NC(=O)Nc2nc(-c3ccc(F)c(F)c3)cs2)cc1 | inactive
Cc1ccc(NC(=S)Nc2ccc(F)cc2)cc1 | inactive
CCOC(=O)C1CCN(Cc2coc3ccc(Cl)cc3c2=O)CC1 | inactive
Cc1ccc(C)c(N2CCN(C(=O)CCCn3c(=O)c4cccn4c4cccnc43)CC2)c1 | inactive
CSc1nccc(NC(=O)c2ccc(C(C)(C)C)cc2)n1 | 7 (active)
CC(/C=C/c1ccccc1)=N\NC(=O)C1CC1(C)c1ccccc1 (stereo not drawn) | 9 (active)
CC1CCCN(C(C(=O)Nc2ccc(C(C)C)cc2)c2ccc3c(c2)OCO3)C1 (stereo not drawn) | 7 (active)
COc1ccc(CC(=O)Nc2nc(-c3ccc(F)c(F)c3)cs2)cc1OC | 9 (active)
CCC(=O)c1ccc(OCC(O)Cn2nc(C)c(C(C)=O)c2C)cc1 (stereo not drawn) | inactive
CCC(O)C1CCN(Cc2cn(-c3ccc(OC)cc3)nc2-c2cccc(F)c2)CC1 (stereo not drawn) | inactive
O=C(CSc1ncn[nH]1)N/N=C/c1ccc(F)cc1 | inactive
COc1ccc(/C=C(/NC(=O)c2ccc(C)cc2)c2nc3ccccc3[nH]2)cc1OC | inactive
CCCOc1ccc2c3c(c(=O)oc2c1OCCC)CCC3 | 8 (active)
O=C(NCC1CCCO1)c1cc(-c2ccccc2)nc2ccccc12 (stereo not drawn) | inactive
CN(C)c1ccc(/C=N\S(=O)(=O)c2ccccc2)cc1 | inactive
CC(=O)Oc1ccccc1C(=O)Nc1ncc([N+](=O)[O-])s1 | 7 (active)
CCc1ccc(NC(=O)CCNS(=O)(=O)c2cccs2)cc1 | inactive
CCN1/C(=C\c2ccc3ccccc3[n+]2CC)Sc2cc(C)ccc21 | 15 (active)
Cc1ccc(NS(=O)(=O)c2ccc(C(C)(C)C)cc2)cn1 | inactive
CCOC(=O)c1ccc(NC(=O)CCn2c(=O)oc3ccccc32)cc1 | inactive
